Most compounds without a hit are left out; they make up all but 2.5% or so of the library.
CCT chaperon mod = modulators of cytosolic chaperonin (CCT/TRiC) activity; purified chaperonin ATPase assay, HTRF ADP detection, 30 min; activity change, % (no concentration beside the values), hits read low; 360,000 compounds, 0.3% hits; AID 651819; in the data active means activity change below about -30%; further: on the % scale 0 is the no-effect control and ±100 the full control effect
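TRiC (40 or 20 nM final, by batch activity) in 30 mM Tris pH 7.4, 100 mM KCl, 5 mM MgCl2, 1 mM DTT was treated with compound at 76 uM single dose, then 10 uM ATP, 30 min at 37 °C. ADP was read by HTRF Transcreener.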
Anesthetic bind = binds horse apoferritin like a general anesthetic; P02791; apoferritin/1-aminoanthracene competitive binding, fluorescence; Potency, µM (doses to about 77.5 µM), inactives show at the highest dose activity change, negative = displacement, actives largely listed as inhibitors; 350,000 compounds, 0.074% hits; AID 485281; further: potency means the concentration at half of the fitted maximal effect; on the % scale 0 is the no-effect control and ±100 the full control effect; nearly all actives have a fitted effect of over 20% in size
Target sequence (P02791 2-175 limits assumed): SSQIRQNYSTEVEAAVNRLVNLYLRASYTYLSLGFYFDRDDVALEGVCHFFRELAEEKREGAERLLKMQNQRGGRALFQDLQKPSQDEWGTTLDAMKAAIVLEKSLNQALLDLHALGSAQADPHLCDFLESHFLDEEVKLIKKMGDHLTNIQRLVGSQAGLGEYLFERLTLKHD
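Concentration-response curves derived by four-parameter Hill fitting of normalized fluorescence, where compounds displaced 1-AMA from 10 uM horse apoferritin following a brief 10 min room-temperature incubation; propofol titration acted as positive control.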
aSyn yeast inh = alpha-synuclein toxicity inhibition in yeast; Potency, µM (highest dose often 46.1 µM), for the others: top-dose growth rescue (activation), usual class: activators; 370,000 compounds, 0.14% hits; Yeast expressing alpha-synuclein, growth rescue, BacTiter-Glo, 24 h; AID 652106; further: potency means the concentration at half of the fitted maximal effect; % of control where 0% means no effect; nearly all actives have a fitted effect of over 65% in size
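Rescue of yeast growth: cells expressing toxic alpha-synuclein, induced in galactose at OD600 0.02, incubated with compound 24 h at 30 C. ATP luminescence quantified growth; inhibitors of toxicity appear as activators.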
TDP-43 yeast inh = rescues yeast growth from TDP-43 toxicity; TDP-43 expressing yeast growth rescue, BacTiter-Glo, 24 h; Potency, µM (titrated, usually from 46.1 µM), inactives show top-dose growth rescue (activation), usual class: activators; 410,000 compounds, 1.8% hits; further: potency means the concentration at half of the fitted maximal effect; % of control where 0% means no effect; nearly all actives have a fitted effect of over 50% in size
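In this qHTS, compounds that restore growth of yeast expressing TDP-43 appear as activators. Cells (OD600=0.02, galactose medium, raffinose-pregrown) are incubated with compound 24 hr at 30 deg C and growth is quantified by BacTiter-Glo.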
Mito fusion yeast = mitochondrial division inhibition or fusion activation; S. cerevisiae fusion-defective mutant growth rescue, CellTiterGlo 48 h; Potency, µM (titrated, usually from 46.1 µM), for the others: top-dose growth rescue (activation), usual class: activators; 320,000 compounds, 0.23% hits; AID 485298; further: potency means the concentration at half of the fitted maximal effect; % of control where 0% means no effect; nearly all actives have a fitted effect of over 45% in size
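Luminescent cell viability in 1536-well qHTS format served as the measure of rescued growth in ts fusion-mutant S. cerevisiae cultured on non-fermentable YPEG for 48 hours at 37C.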
Akt phos inh = Akt phosphorylation inhibition. 360,000 compounds, 0.32% hits. AID 651550. Neuro2A IGF-stimulated pAkt S473 HTRF, 20 min; stronger effect = lower value. activity change, % for hits at 50 µM; in the data active means activity change below about -80%; inconclusive means mostly about -51% to -80%; further: on the % scale 0 is the no-effect control and ±100 the full control effect
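Neuro2A cells in DMEM with 0.5% FBS, overnight at 37 deg C, given compound at single 50 µM final, then IGF (6 nM final) for 20 min at 37 deg C. Lysed; phospho-Akt Ser473 by HTRF after 24 h, 665/615 ratio.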
* marks the source's active call; other numbers are inactive results; [ ] = dose if it differs, or a comment. Unless noted, the call rests on the fitted dose curve; in most records, active means well fitted curve in the direction sought with a large enough effect; inconclusive means small, poorly fitted or top-dose-only effect, or another doubt; inactive means no such curve, though single readings can be large; an effect the other way counts as inactive or inconclusive.

Screening CC1(C)CC(=O)C(Sc2ccc(Br)cc2)=C(O)C1 returned CCT chaperon mod -4, Anesthetic bind -4%, aSyn yeast inh 25%, TDP-43 yeast inh 13µM*, Mito fusion yeast -4% and Akt phos inh inactive.
For CC(C)(C)c1cc(NS(=O)(=O)c2ccc(Br)s2)no1 the results were CCT chaperon mod -1, Anesthetic bind inconclusive, aSyn yeast inh -15%, TDP-43 yeast inh 22µM*, Mito fusion yeast 7% and Akt phos inh inactive.
C[N+]1(CC(=O)c2c3ccccc3cc3ccccc23)CCOCC1 was read as aSyn yeast inh 3%.
Screening O=C(O)c1ccccc1N1C(=O)c2cccc3cccc(c23)C1=O returned CCT chaperon mod -8, Anesthetic bind 24%, aSyn yeast inh 2%, TDP-43 yeast inh -10%, Mito fusion yeast 1% and Akt phos inh inactive.
`CCc1ccc(C2=CC(c3cccc(C)c3)n3c(nc4ccccc43)N2)cc1` (centres undefined) gave Anesthetic bind 1% and TDP-43 yeast inh 13µM*.
O=C(CSc1ncnc2c1oc1ccccc12)Nc1cccc(C(F)(F)F)c1 was read as CCT chaperon mod 1, Anesthetic bind -20%, aSyn yeast inh 7%, TDP-43 yeast inh 22%, Mito fusion yeast 1% and Akt phos inh inactive.
`COc1ccc(-c2cc(C(=O)Nc3ccn(Cc4ccc(C)cc4)n3)no2)cc1OC` gave Anesthetic bind -10% and TDP-43 yeast inh 12%.
Screening CCn1cc(Br)c(C(=O)Nc2ccc(F)c(Cl)c2)n1 returned CCT chaperon mod -2, Anesthetic bind -20%, aSyn yeast inh 0%, TDP-43 yeast inh 11µM*, Mito fusion yeast 6% and Akt phos inh inactive.
For Cc1nc(N2CCCCC2C)c2c(C)c(C(=O)Nc3ccccc3C(F)(F)F)sc2n1 (centres undefined) the results were CCT chaperon mod 1, Anesthetic bind -16%, aSyn yeast inh -24%, TDP-43 yeast inh 14µM*, Mito fusion yeast -2% and Akt phos inh inactive.
CCOc1c2ccoc2nc2c(OC)c(OC)ccc12 was read as CCT chaperon mod -1, Anesthetic bind -6%, aSyn yeast inh -4%, TDP-43 yeast inh 21%, Mito fusion yeast 4% and Akt phos inh inactive.
Screening O=C(c1ccc2nccnc2c1)N1CCN(c2cccc(C(F)(F)F)c2)CC1 returned CCT chaperon mod -2, aSyn yeast inh 1%, TDP-43 yeast inh 0%, Mito fusion yeast -3% and Akt phos inh inactive.
`COc1ccc(C2=C(c3ccccc3)OC(OC)c3cc(F)ccc32)cn1` (centres undefined) gave CCT chaperon mod 1, aSyn yeast inh inconclusive, TDP-43 yeast inh 16µM* and Akt phos inh inactive.
`O=C(Nc1nc2c(s1)CCCC2)c1ccc2ncsc2c1` gave CCT chaperon mod -6, Anesthetic bind -14%, aSyn yeast inh -35%, TDP-43 yeast inh 13µM*, Mito fusion yeast -22% and Akt phos inh inactive.
Screening Fc1ccc(-c2cc3nc4c(c(N5CCOCC5)n3n2)CCCC4)cc1 returned CCT chaperon mod 3, Anesthetic bind -11%, aSyn yeast inh -39%, TDP-43 yeast inh 16µM*, Mito fusion yeast 0% and Akt phos inh inactive.
Cc1n[nH]c2ccccc2c1=O was read as CCT chaperon mod -1, aSyn yeast inh 5%, TDP-43 yeast inh 0% and Akt phos inh inactive.
For Cc1cc2c(cc1C)-c1nnnn1C(N1CCC(Cc3ccccc3)CC1)C(=O)N2 (centres undefined) the results were aSyn yeast inh 0%, TDP-43 yeast inh 25µM* and Akt phos inh inactive.
C/C(=N/NC(=O)c1ccc(C(C)(C)C)cc1)c1ccccn1 was read as CCT chaperon mod -1, aSyn yeast inh inconclusive, TDP-43 yeast inh 14µM* and Akt phos inh inactive.
For COc1cc2nc(N3CCN(C)CC3)nc(NC3CCN(Cc4ccccc4)CC3)c2cc1OC the results were aSyn yeast inh -5%.
Screening O=C(CSc1nc2ccccc2s1)N/N=C/c1ccco1 returned CCT chaperon mod 0, Anesthetic bind -23%, aSyn yeast inh 1%, TDP-43 yeast inh 10%, Mito fusion yeast 3% and Akt phos inh inactive.
Screening O=C(CCc1ccccc1)NNc1cc(N2CCCCC2)nc(N2CCCCC2)n1 returned CCT chaperon mod 3, Anesthetic bind -5%, aSyn yeast inh -1%, TDP-43 yeast inh 3.2µM*, Mito fusion yeast -10% and Akt phos inh inactive.
Cc1ccc(C)c(NS(=O)(=O)c2cc(C(=O)N3CCc4ccccc4C3)ccc2Cl)c1 was read as CCT chaperon mod -2, Anesthetic bind inconclusive, aSyn yeast inh 16µM*, TDP-43 yeast inh -30%, Mito fusion yeast 6% and Akt phos inh inactive.
For O=C(/C=C/c1ccco1)Nc1ccc(Oc2ccc(Cl)cc2)cc1 the results were CCT chaperon mod 0, Anesthetic bind inconclusive, aSyn yeast inh -12%, TDP-43 yeast inh 5%, Mito fusion yeast 4% and Akt phos inh -108%*.
Screening COC(=O)c1cc(N=Nc2c(C)[nH]c3ccccc23)cc(C(=O)OC)c1 returned CCT chaperon mod 0, Anesthetic bind 4%, aSyn yeast inh 1%, TDP-43 yeast inh 0%, Mito fusion yeast 2% and Akt phos inh inactive.
`CCn1c(SCC(=O)Nc2nc(-c3ccccc3)cs2)nnc1-c1ccccc1O` gave CCT chaperon mod 0, Anesthetic bind inconclusive, aSyn yeast inh 14%, TDP-43 yeast inh 20µM*, Mito fusion yeast inconclusive and Akt phos inh inactive.
For Cc1ccc(S(=O)(=O)c2nc(-c3cccs3)oc2SC(C)C)cc1 the results were Anesthetic bind -4% and TDP-43 yeast inh 8%.
For CC1(c2nnc(-c3ccc(F)cc3)o2)CC(c2c(Cl)cccc2Cl)=NO1 (centres undefined) the results were CCT chaperon mod -2, Anesthetic bind -5%, aSyn yeast inh -11%, TDP-43 yeast inh 35µM*, Mito fusion yeast inconclusive and Akt phos inh inactive.
For COCCN1CC(=O)N(c2cccc(C)c2C)C(c2ccc(Cl)cc2)C1=O (centres undefined) the results were CCT chaperon mod 2, Anesthetic bind -7%, aSyn yeast inh 5%, TDP-43 yeast inh 7%, Mito fusion yeast 0% and Akt phos inh inactive.
`COc1ccccc1NC(=O)Cn1c(=O)n(Cc2ccco2)c(=O)c2oc3ccccc3c21` gave Anesthetic bind -10% and TDP-43 yeast inh 7%.
CC1(C)Oc2ccc(C#N)cc2[C@@H](OC2=CC(=O)CC2)[C@@H]1O was read as Anesthetic bind 2%.
For CC1CN(c2c(F)c(N)c3c(=O)c(C(=O)O)cn(C4CC4)c3c2F)CC(C)N1 (centres undefined) the results were Anesthetic bind 4%.
